From PubChem BioAssay (Tox21) come the findings set out here.

Experiment [1] is described as follows: A CellTox Green Cytotoxicity Assay to monitor cytotoxicity in HEK293 cells - 32 hour (AID 1224881). Further: nearly all actives have a fitted effect of over 40% in size. In outline:
(§1)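 HEK293 cells premixed with CellTox Green dye were seeded at 600 cells/well and left 5 h at 37 C/5% CO2 before pin transfer of 23 nL compound in DMSO. Fluorescence from dye bound to dead-cell DNA was read during 40 h treatment.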

Experiment [2] in a line: A CellTox Green Cytotoxicity Assay to monitor cytotoxicity in HepG2 cells - 0 hour (AID 1224882). Further: nearly all actives have a fitted effect of over 35% in size. In outline: (§2)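 HepG2 cells were seeded together with the CellTox Green dye at 600 cells/well, left 5 h at 37 C/5% CO2, then given compounds in DMSO. Fluorescence from dye bound to dead-cell DNA was read repeatedly over 40 h of treatment at 37 C.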
A short description of experiment [3]: A CellTox Green Cytotoxicity Assay to monitor cytotoxicity in HepG2 cells - 32 hour (AID 1224883). Further: nearly all actives have a fitted effect of over 50% in size. Further: potency means the concentration at half of the fitted maximal effect. The method in brief:
as §2

Experiment [4] is described as follows: A CellTox Green Cytotoxicity Assay to monitor cytotoxicity in HEK293 cells - 8 hour (AID 1224884). Further: nearly all actives have a fitted effect of over 35% in size. The method in brief:
as §1

Experiment [5] in a line: qHTS RealTime-Glo MT Cell Viability Assay in HepG2 cells - 16 hour (AID 1224885). Further: nearly all actives have a fitted effect of over 50% in size. The method in brief:
(§3)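 Viability was tracked continuously by NanoLuc luminescence from prosubstrate reduced by living HepG2 cells, at successive time points over 40 h of compound exposure. Cells with reagent were preincubated 5 h at 37 °C before compound addition.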

The nature of experiment [6]: qHTS RealTime-Glo MT Cell Viability Assay in HEK293 cells - 24 hour (AID 1224886). Further: nearly all actives have a fitted effect of over 50% in size. Further: potency means the concentration at half of the fitted maximal effect. The method in brief:
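Viability tracked continuously by luminescence as live cells reduce a prosubstrate for NanoLuc; HEK293 cells preincubated 5 h, compound-treated at 37 C, and read at 0, 8, 16, 24, 32 and 40 h.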
(In general: Quantitative high-throughput screening tests each substance at several concentrations.)

The nature of experiment [7]: qHTS RealTime-Glo MT Cell Viability Assay in HEK293 cells - 8 hour (AID 1224887). Further: nearly all actives have a fitted effect of over 50% in size. Further: potency means the concentration at half of the fitted maximal effect. In outline:
(§4)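 HEK293 cells mixed with RealTime-Glo reagents (NanoLuc plus cell-permeant prosubstrate) at 600 cells/well, preincubated 5 h at 37 C/5% CO2, then given 23 nL compound in DMSO. Nonlytic luminescence from viable cells was read at 0, 8, 16, 24, 32 and 40 h.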

Experiment [8] in a line: A CellTox Green Cytotoxicity Assay to monitor cytotoxicity in HEK293 cells - 16 hour (AID 1224888). Further: nearly all actives have a fitted effect of over 35% in size. The method in brief: as §1
The nature of experiment [9]: qHTS RealTime-Glo MT Cell Viability Assay in HepG2 cells - 0 hour (AID 1224889). Further: nearly all actives have a fitted effect of over 50% in size. In outline: as §3
Experiment [10] in a line: qHTS RealTime-Glo MT Cell Viability Assay in HEK293 cells - 0 hour (AID 1224880). Further: top concentration of the series differs between compounds; nearly all actives have a fitted effect of over 45% in size. In outline: as §4

Where “and” joins values, the source holds several entries; their conditions need not be identical. Identical values can stand only once. Results filed as inconclusive are left out. More than one record can exist for a structure, and the calls need not agree. Calls of active or inactive are those of the source. The call rests on the fitted dose curve; in most records, active means well fitted curve in the direction sought with a large enough effect in the repeat runs; inconclusive means weak or mixed curves; inactive means no such curve, though single readings can be large; an effect the other way counts as inactive or inconclusive.

In the case of `NCCNc1cccc2ccccc12`, the Potency result in experiment [1], in experiment [2], in experiment [4], in experiment [5], in experiment [7] and in experiment [8] was “inactive” in each case. Besides, in experiment [9], the Potency entry was “inactive”. Moreover, the Potency was 53.6 µM (active) and inactive in experiment [3]; 48.9 µM (active) and 47.8 µM (active) and inactive in experiment [6].
On to `CC(C)Cc1ccc(C(C)C(=O)O)cc1` (configuration not stated), for which the Potency result in [10], in experiment [1], in experiment [3], in [4], in experiment [5] and in experiment [6] was “inactive” each time. Besides, the Potency result in experiment [8] and in experiment [9] was “inactive” each time.
As to `CCCCOCCOCCSC#N`, the Potency result in experiment [10], in experiment [1], in experiment [3], in experiment [4], in experiment [5] and in experiment [6] was “inactive” each time. In addition, the Potency result in [7], in [8] and in experiment [9] was “inactive” in each case.
On to `NC(=O)NO`, for which the Potency result in experiment [10], in [1], in experiment [3], in experiment [4], in experiment [5] and in [6] was “inactive” throughout. For the same compound, the Potency result in experiment [8] and in experiment [9] was “inactive” each time.
With `COC(=O)C1CCC(C(=O)OC)CC1` (configuration not stated), the Potency entry in [10], in [1], in [3], in [4], in experiment [5] and in experiment [6] was “inactive” throughout. Moreover, the Potency entry in [8] and in experiment [9] was “inactive” in each case.
Regarding `CCOC(=O)C(C)(C)Oc1ccc(Cl)cc1`, the Potency result in experiment [10], in experiment [1], in experiment [3], in [4], in [5] and in experiment [6] was “inactive” throughout. In addition, the Potency result in experiment [7], in experiment [8] and in experiment [9] was “inactive” each time.
In the case of `Cc1cnc(NC(=O)C2=C(O)c3ccccc3S(=O)(=O)N2C)s1`, the Potency result in experiment [10], in experiment [1], in [3], in experiment [4], in experiment [5] and in [6] was “inactive” throughout. The Potency entry in experiment [7], in experiment [8] and in experiment [9] was “inactive” throughout.
For `Nc1ccc(N=Nc2ccccc2)c(N)n1`, the Potency result in experiment [10], in experiment [1], in experiment [4], in experiment [5], in experiment [8] and in experiment [9] was “inactive” each time. Besides, the Potency in experiment [3] is 31.1 µM (active) and 17.4 µM (active); in experiment [6], 39.1 µM (active) and 24.5 µM (active).
Regarding `CN/C(=C\[N+](=O)[O-])NCCSCc1ccc(CN(C)C)o1`, the Potency result in experiment [10], in [1], in experiment [3], in experiment [4], in experiment [5] and in experiment [6] was “inactive” in each case. Further, the Potency entry in experiment [8] and in [9] was “inactive” each time.
`CC(C)CC(C)CC(O)CC(C)C` (configuration not stated): the Potency result in experiment [10], in [1], in experiment [3], in [4], in experiment [5] and in experiment [6] was “inactive” throughout. Also, the Potency result in [8] and in experiment [9] was “inactive” throughout.
With `CCCCCCCCCCCCCC(=O)OC(C)C`, the Potency entry in experiment [10], in experiment [1], in experiment [3], in experiment [4], in experiment [5] and in [8] was “inactive” in each case. Further, the Potency result in [9] was “inactive”. Further, the Potency entry in [6] is “inactive and 3.47 µM (active)”; in experiment [7] it was “inactive and 9.77 µM (active)”.
For the compound `CC1=C(/C=C/C(C)=C/C=C/C(C)=C/C(=O)O)C(C)(C)CCC1`, the Potency entry in [10], in experiment [1], in [3], in experiment [4], in experiment [5] and in [6] was “inactive” in each case. The Potency result in experiment [8] and in [9] was “inactive” throughout.
As for `COC(=O)c1ccc(O)cc1`, the Potency result in [1], in experiment [3], in experiment [4] and in experiment [8] was “inactive” each time.
Turning to `CN(C)Cc1cc(CN(C)C)c(O)c(CN(C)C)c1`, the Potency result in experiment [10], in experiment [1], in experiment [3], in [4], in experiment [5] and in [6] was “inactive” each time. The Potency entry in experiment [8] and in experiment [9] was “inactive” throughout.
As for `O=C(O)CN(CC(=O)O)CC(=O)O`, the Potency entry in experiment [10], in experiment [1], in experiment [3], in experiment [4], in experiment [5] and in experiment [6] was “inactive” each time. The Potency result in experiment [8] and in experiment [9] was “inactive” each time.
As to `Oc1cccc(O)c1`, the Potency entry in experiment [10], in experiment [1], in experiment [3], in [4], in [5] and in [6] was “inactive” throughout. Besides, the Potency entry in experiment [7], in experiment [8] and in experiment [9] was “inactive” throughout.
On to `OC[C@@H](O)[C@@H](O)[C@H](O)[C@H](O)CO`, for which the Potency result in experiment [10], in experiment [1], in experiment [3], in experiment [4], in experiment [5] and in [6] was “inactive” in each case. In addition, the Potency entry in [8] and in experiment [9] was “inactive” each time.
`COc1ccccc1NC(=O)CC(C)=O`: the Potency result in experiment [10], in experiment [1], in [3], in experiment [4], in experiment [5] and in [6] was “inactive” in each case. The Potency result in experiment [8] and in experiment [9] was “inactive” each time.
For the compound `CC(=O)OC/C=C(C)/C=C/C=C(C)/C=C/C1=C(C)CCCC1(C)C`, the Potency entry in experiment [10], in experiment [1], in experiment [3], in experiment [4], in experiment [5] and in [6] was “inactive” each time. For the same compound, the Potency result in experiment [7], in experiment [8] and in [9] was “inactive” throughout.
For `CC(=O)Oc1ccccc1C(=O)O`, the Potency result in experiment [10], in experiment [1], in experiment [3], in experiment [4], in [5] and in [6] was “inactive” each time. Further, the Potency entry in experiment [8] and in experiment [9] was “inactive” throughout.
`COC(=O)c1ccc(C=O)cc1`: the Potency result in experiment [10], in experiment [1], in experiment [3], in experiment [4], in experiment [5] and in experiment [6] was “inactive” in each case. In addition, the Potency result in [8] and in [9] was “inactive” throughout.
In the case of `CCCCOC(=O)CCCCCCCCC(=O)OCCCC`, the Potency entry in [10], in [1], in experiment [3], in experiment [4], in experiment [5] and in [6] was “inactive” in each case. The Potency entry in experiment [8] and in experiment [9] was “inactive” throughout.
For the compound `O=C1OC(c2ccc(O)cc2)(c2ccc(O)cc2)c2ccccc21`, the Potency entry in experiment [10], in experiment [1], in experiment [3], in experiment [4], in experiment [5] and in [6] was “inactive” each time. Moreover, the Potency entry in [8] and in [9] was “inactive” in each case.
With `CCCCCCCCCCCCCCCCCC(=O)OCC(O)CO` (configuration not stated), the Potency entry in [10], in experiment [1], in [3], in [4], in [5] and in [6] was “inactive” throughout. In addition, the Potency entry in experiment [7], in experiment [8] and in experiment [9] was “inactive” throughout.
As to `O=c1c(-c2ccc(O)cc2)coc2cc(O)cc(O)c12`, the Potency result in experiment [10], in experiment [1], in [3], in [4], in experiment [5] and in [8] was “inactive” each time. In addition, the Potency result in experiment [9] was “inactive”. Moreover, the Potency in [6] was 24.5 µM (active).
Turning to `O=[N+]([O-])c1ccc(O)cc1`, the Potency result in [10], in [1], in [3], in experiment [4], in experiment [5] and in experiment [6] was “inactive” each time. Moreover, the Potency result in [8] and in [9] was “inactive” throughout.
